# Experimental data reported in PubChem BioAssay (NCATS).
# Results filed as inconclusive are left out. Entries that show only a call come without a potency. The source made the active and inactive calls. The call rests on the fitted dose curve; in most records, active means well fitted inhibition curve with a large enough effect; inconclusive means small, poorly fitted or top-dose-only effect; inactive means flat fitted curve, though single readings scatter.
# Biological target: Glutathione peroxidase 1 (Homo sapiens) (UniProt P07203)
# Assay: Primary qHTS Assay for Inhibitors of Recombinant Selenoprotein Glutathione Peroxidase 1 (GPX1) (AID 1845191); further: nearly all actives have a fitted effect of over 65% in size
# Details: recombinant GPX1, GR-coupled NADPH fluorescence, 15 min; series mostly up to 48.8 µM; activity, negative = inhibition: at the top concentration
# Procedure, shortened: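 10 nM GPX1 + cpd, 30 min RT; start w/ 1 mM GSH, 0.5 mM cumene hydroperoxide, 0.5 mM NADPH, 100 nM GR, 0.01% BSA; buffer 50 mM Tris-HCl pH 7.5, 2 mM EDTA, 150 mM NaCl; Fl 340/450, 0 & 15 min.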
# Chain of Glutathione peroxidase 1 (Homo sapiens) (P07203 whole entry, looked up): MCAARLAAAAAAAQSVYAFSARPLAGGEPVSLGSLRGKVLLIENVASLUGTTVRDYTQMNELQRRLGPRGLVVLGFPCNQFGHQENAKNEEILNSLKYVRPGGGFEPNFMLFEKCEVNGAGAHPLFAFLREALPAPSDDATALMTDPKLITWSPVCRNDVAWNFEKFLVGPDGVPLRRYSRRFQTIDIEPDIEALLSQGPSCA
SMILES,Potency,outcome
CC[C@H]1OC(=O)[C@H](C)[C@@H](O[C@H]2C[C@@](C)(OC)[C@@H](O)[C@H](C)O2)[C@H](C)[C@@H](O[C@@H]2O[C@H](C)C[C@H](N(C)C)[C@H]2O)[C@](C)(O)C[C@@H](C)CN(C)[C@H](C)[C@@H](O)[C@]1(C)O,inactive,
C=CC[N+]1([C@H]2C[C@H]3[C@@H]4CC[C@H]5C[C@H](O)[C@@H](N6CCOCC6)C[C@]5(C)[C@H]4CC[C@]3(C)[C@H]2OC(C)=O)CCCC1,inactive,
CCN(CC)CCOCCOC(=O)C(CC)(CC)c1ccccc1,inactive,
CC1CC(OC(=O)C(O)c2ccccc2)CC(C)(C)C1 (stereo not given),inactive,
COc1ccc([C@@H]2CC(=O)c3c(O)cc(O[C@@H]4O[C@H](CO[C@@H]5O[C@@H](C)[C@H](O)[C@@H](O)[C@H]5O)[C@@H](O)[C@H](O)[C@H]4O)cc3O2)cc1O,,inactive
